Experimental data published in PubChem BioAssay (Tox21).
Several values for one entry are separate records, joined by “and”; a condition that tells them apart may be missing. Equal entries are not always repeated. Inconclusive results are not listed. Some compounds were tested as several samples or in several runs, with calls that do not always agree. Activity calls are given as the source filed them. Unless noted, calls follow the shape of the dose curve; as a rule, active = well fitted curve in the direction sought with a large enough effect in the repeat runs; inconclusive = weak or mixed curves; inactive = no such curve, though single readings can be large; an effect the other way counts as inactive or inconclusive.

Columns and labels:
[1] = qHTS assay to identify small molecule antagonists of the estrogen related receptor (ERR) signaling pathway from Tox21 library - cell viability counter screen (AID 1224834); also: nearly all actives have a fitted effect of over 30% in size; also: potency is read from the fitted curve at half-maximal effect; as to viability change, negative = cytotoxic: % is scaled to controls: 0 for no effect and ±100 for the full control effect
Method in brief: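 ERR cells, 2,000/well; 6 h settle at 37 C/5% CO2; pin-tool compound transfer in DMSO; 17.5 h at 37 C; CellTiter-Fluor, 30 min; fluorescence intensity.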

[2] = molecular target: Luciferin 4-monooxygenase (Photinus pyralis) (UniProt P08659); experiment: qHTS assay to identify small molecule inhibitors of firefly luciferase (AID 1224835); also: nearly all actives have a fitted effect of over 25% in size; also: potency is read from the fitted curve at half-maximal effect
Chain of Luciferin 4-monooxygenase (Photinus pyralis) (P08659 whole entry, looked up): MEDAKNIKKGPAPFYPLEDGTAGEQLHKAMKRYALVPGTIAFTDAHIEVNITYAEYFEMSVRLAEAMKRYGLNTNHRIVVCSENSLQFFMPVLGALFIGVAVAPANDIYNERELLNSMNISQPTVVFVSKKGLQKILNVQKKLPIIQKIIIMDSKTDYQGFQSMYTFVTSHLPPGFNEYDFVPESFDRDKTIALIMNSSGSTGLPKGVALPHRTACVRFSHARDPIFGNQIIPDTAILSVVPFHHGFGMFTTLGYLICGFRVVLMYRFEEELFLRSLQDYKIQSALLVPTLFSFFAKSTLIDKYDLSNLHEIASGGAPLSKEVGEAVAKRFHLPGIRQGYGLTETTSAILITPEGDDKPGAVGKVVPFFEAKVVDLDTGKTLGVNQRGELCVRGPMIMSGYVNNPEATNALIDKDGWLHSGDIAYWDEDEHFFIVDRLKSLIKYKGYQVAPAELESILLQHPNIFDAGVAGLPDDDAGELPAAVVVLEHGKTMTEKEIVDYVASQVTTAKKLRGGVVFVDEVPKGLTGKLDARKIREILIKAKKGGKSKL
Method in brief: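 Inhibition of purified Photinus luciferase is measured by luminescence. Substrate levels (D-luciferin, ATP) sit at their KM values. Each compound is tested in a concentration series.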

[3] = qHTS assay to identify small molecule agonists of the constitutive androstane receptor (CAR) signaling pathway - cell viability counter screen (AID 1224836); also: nearly all actives have a fitted effect of over 45% in size; also: potency is read from the fitted curve at half-maximal effect
Method in brief: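 Using CellTiter-Fluor, viability of HepG2 cells harbouring hCAR and CYP2B6-2.2kb was measured following 23 h incubation with a 15-concentration compound series plus PK11195 (0.75 uM final).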

[4] = qHTS assay to identify small molecule antagonists of the constitutive androstane receptor (CAR) signaling pathway - cell viability counter screen (AID 1224837); also: nearly all actives have a fitted effect of over 45% in size; also: potency is read from the fitted curve at half-maximal effect
Method in brief: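 Viability was measured with CellTiter-Fluor in a HepG2 line carrying stably transfected hCAR and a CYP2B6-2.2kb construct. Cells were exposed for 23 hr at 37 C to 15 compound concentrations with 50 nM CITCO as agonist.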

[5] = qHTS RealTime-Glo MT Cell Viability Assay in HepG2 cells - 24 hour (AID 1224867); also: nearly all actives have a fitted effect of over 50% in size; also: potency is read from the fitted curve at half-maximal effect
Method in brief: (§1)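 HepG2 cells were seeded at 600 cells/well together with NanoLuc luciferase and a cell-permeant prosubstrate, preincubated 5 h at 37 C/5% CO2, then pin-dosed with compounds in DMSO. Nonlytic luminescence from viable cells was read at each time point.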

[6] = qHTS RealTime-Glo MT Cell Viability Assay in HEK293 cells - 32 hour (AID 1224868); also: nearly all actives have a fitted effect of over 50% in size; also: potency is read from the fitted curve at half-maximal effect
Method in brief: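 HEK293 cells were seeded at 600 cells/well together with NanoLuc luciferase and cell-permeant prosubstrate, preincubated 5 h at 37 C/5% CO2, then given compound in DMSO by pintool. Luminescence from viable-cell prosubstrate reduction was read repeatedly over 40 h.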

[7] = A CellTox Green Cytotoxicity Assay to monitor cytotoxicity in HepG2 cells - 24 hour (AID 1224878); also: nearly all actives have a fitted effect of over 45% in size; also: potency is read from the fitted curve at half-maximal effect
Method in brief: (§2)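 Cells and non-lytic dye reagent are dispensed together (600 HepG2 cells/well) and incubated 5 h before DMSO compound transfer. Kinetic fluorescence is then recorded in the same wells during 40 h at 37 C.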

[8] = A CellTox Green Cytotoxicity Assay to monitor cytotoxicity in HepG2 cells - 40 hour (AID 1224879); also: nearly all actives have a fitted effect of over 40% in size; also: potency is read from the fitted curve at half-maximal effect
Method in brief: as §2

[9] = A CellTox Green Cytotoxicity Assay to monitor cytotoxicity in HepG2 cells - 32 hour (AID 1224883); also: nearly all actives have a fitted effect of over 50% in size; also: potency is read from the fitted curve at half-maximal effect
Method in brief: as §2

[10] = A CellTox Green Cytotoxicity Assay to monitor cytotoxicity in HEK293 cells - 8 hour (AID 1224884); also: nearly all actives have a fitted effect of over 35% in size; also: potency is read from the fitted curve at half-maximal effect; as to cytotoxicity increase: % is scaled to controls: 0 for no effect and ±100 for the full control effect
Method in brief: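 Cells (HEK293, 600/well) and dye reagent are dispensed together. After 5 h at 37 C, 23 nL compound is pinned in. Plates stay at 37 C for 40 h with fluorescence read at 0h, 8h, 16h, 24h, 32h and 40h.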

[11] = qHTS RealTime-Glo MT Cell Viability Assay in HepG2 cells - 16 hour (AID 1224885); also: nearly all actives have a fitted effect of over 50% in size; also: potency is read from the fitted curve at half-maximal effect; as to activity change, negative = cytotoxic: % is scaled to controls: 0 for no effect and ±100 for the full control effect
Method in brief: as §1

[12] = qHTS assay to identify small molecule antagonists of the sonic hedgehog signaling (Shh) pathway - cell viability counter screen (AID 1259367); also: nearly all actives have a fitted effect of over 55% in size; also: potency is read from the fitted curve at half-maximal effect
Method in brief: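 CellTiter-Fluor signal in conditioned medium-stimulated 3T3 Gli1-Luc cells, 23 hr compound exposure, 37C.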

[13] = qHTS assay to identify small molecule agonists of the estrogen receptor alpha (ER-alpha) signaling pathway in the presence of an antagonist - cell viability counter screen (AID 1259386);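 also: cells exposed to compounds for 22 h at 37 °C before the viability read; nearly all actives have a fitted effect of over 30% in size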; also: potency is read from the fitted curve at half-maximal effect; as to activity change, negative = cytotoxicity: series mostly up to about 92 µM; % is scaled to controls: 0 for no effect and ±100 for the full control effect
Method in brief: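 Cytotoxicity was measured in parallel with the ERE-luciferase agonist screen, in the same wells. The cells were VM7Luc4E2, which endogenously express ER-alpha, and treatment was with compounds plus 10.0nM ICI-182,780 for 22hr.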

[14] = qHTS assay to identify small molecule antagonists of the TGF-beta/Smad signaling pathway - cell viability counter screen (AID 1346824)
Method in brief: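 Cytotoxicity counter-screen run in the same wells as the beta-lactamase Smad reporter read: CellTiter-Glo luminescence after 30 min at room temperature. HEK 293T SBE-bla cells had 5 hr compound exposure at 37 C with TGF-beta1 (0.25 ng/mL stock).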

[15] = qHTS assay to identify small molecule agonists of the TGF-beta/Smad signaling pathway - cell viability counter screen (AID 1346829); also: top concentration of the series differs between compounds; % is scaled to controls: 0 for no effect and ±100 for the full control effect; nearly all actives have a fitted effect of over 45% in size
Method in brief: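 CellTiter-Glo luminescence readout; SBE-bla HEK 293T cells, overnight plating, compound 5 hr at 37 C/5% CO2, then bla substrate 2 hr RT, then CellTiter-Glo 30 min RT.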

[16] = molecular target: Cytochrome P450 2C19 (Homo sapiens) (UniProt P33261); experiment: Cytochrome P450 Family 2 Subfamily C Member 19 (CYP2C19) small molecule antagonists: luciferase reporter qHTS assay (AID 1671197); also: nearly all actives have a fitted effect of over 65% in size; also: potency is read from the fitted curve at half-maximal effect
Chain of Cytochrome P450 2C19 (Homo sapiens) (P33261 whole entry, looked up): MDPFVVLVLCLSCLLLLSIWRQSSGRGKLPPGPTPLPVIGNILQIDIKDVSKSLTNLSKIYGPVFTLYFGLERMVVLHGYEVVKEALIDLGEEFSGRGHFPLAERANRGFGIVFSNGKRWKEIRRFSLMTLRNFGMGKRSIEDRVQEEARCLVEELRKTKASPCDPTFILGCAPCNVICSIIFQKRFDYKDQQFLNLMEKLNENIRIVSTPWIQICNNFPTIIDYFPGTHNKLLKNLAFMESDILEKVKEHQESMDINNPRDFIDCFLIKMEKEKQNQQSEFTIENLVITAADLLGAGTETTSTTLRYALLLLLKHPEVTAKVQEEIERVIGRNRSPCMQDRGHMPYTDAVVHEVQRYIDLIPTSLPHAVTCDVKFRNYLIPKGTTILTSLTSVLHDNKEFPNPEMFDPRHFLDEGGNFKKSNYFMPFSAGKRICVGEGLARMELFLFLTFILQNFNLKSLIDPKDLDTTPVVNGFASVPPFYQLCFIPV
Method in brief: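 Enzyme-substrate mix with proluciferin substrate (P450-Glo CYP2C19 system) preincubated with compounds 10 min at room temperature; NADPH regeneration solution added, 37C for 1 h; detection reagent stops reaction, luminescence read after 20 min. Ketoconazole positive control.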

[17] = molecular target: Cytochrome P450 2C9 (Homo sapiens) (UniProt P11712); experiment: Cytochrome P450 Family 2 Subfamily C Member 9 (CYP2C9) small molecule antagonists: luciferase reporter qHTS assay (AID 1671198); also: nearly all actives have a fitted effect of over 50% in size; also: potency is read from the fitted curve at half-maximal effect
Chain of Cytochrome P450 2C9 (Homo sapiens) (P11712 whole entry, looked up): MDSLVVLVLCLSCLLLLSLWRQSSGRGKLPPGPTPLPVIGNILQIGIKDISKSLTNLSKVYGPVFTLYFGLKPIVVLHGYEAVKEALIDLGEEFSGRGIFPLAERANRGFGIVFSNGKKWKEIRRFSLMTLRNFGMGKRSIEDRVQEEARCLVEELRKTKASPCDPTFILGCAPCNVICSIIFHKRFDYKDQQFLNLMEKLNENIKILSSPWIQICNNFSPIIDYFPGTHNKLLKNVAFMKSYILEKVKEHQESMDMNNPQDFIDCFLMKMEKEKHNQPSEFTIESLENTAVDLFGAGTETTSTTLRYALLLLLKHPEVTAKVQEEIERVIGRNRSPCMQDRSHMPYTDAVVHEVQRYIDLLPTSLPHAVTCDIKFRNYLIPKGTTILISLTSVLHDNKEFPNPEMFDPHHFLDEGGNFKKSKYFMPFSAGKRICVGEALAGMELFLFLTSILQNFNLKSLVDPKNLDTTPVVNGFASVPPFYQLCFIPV
Method in brief: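 Enzyme-substrate mix preincubated with compound 10 min at room temperature; reaction started with NADPH regeneration solution, 1 h 37C. Luminescent luciferin product read after 20 min detection reagent.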

[18] = qHTS assay to identify small molecule antagonists of the androgen receptor (AR) signaling pathway using the MDA cell line in the presence of 0.5 nM R1881 - cell viability counter screen (AID 1259242); also: nearly all actives have a fitted effect of over 45% in size; also: potency is read from the fitted curve at half-maximal effect
Method in brief: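 Steps: plate MDA-kb2 cells, rest 5 hr at 37C without CO2; pin in compounds in DMSO; add R1881 to 0.5 nM final; incubate 16 hr; add CellTiter-Fluor, 30 min; read fluorescence.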

[19] = qHTS assay to identify small molecule agonists of the AP-1 signaling pathway - cell viability counter screen (AID 1159525; calls by dose curve; also: nearly all actives have a fitted effect of over 55% in size; also: potency is read from the fitted curve at half-maximal effect)
Method in brief: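 Intracellular ATP by Cell Titer Glo luminescence (30 min, RT) in the same ME-180 AP-1-bla wells after the 5 h compound exposure at 37 °C. Normalised to tetra n-octyl ammonium bromide and DMSO controls.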

[20] = molecular target: Retinoic acid receptor RXR-alpha (Homo sapiens) (UniProt P19793); experiment: qHTS assay to identify small molecule agonists of the RXR signaling pathway (AID 1159527; calls by dose curve; also: % is scaled to controls: 0 for no effect and ±100 for the full control effect; nearly all actives have a fitted effect of over 35% in size)
Chain of Retinoic acid receptor RXR-alpha (Homo sapiens) (P19793 whole entry, looked up): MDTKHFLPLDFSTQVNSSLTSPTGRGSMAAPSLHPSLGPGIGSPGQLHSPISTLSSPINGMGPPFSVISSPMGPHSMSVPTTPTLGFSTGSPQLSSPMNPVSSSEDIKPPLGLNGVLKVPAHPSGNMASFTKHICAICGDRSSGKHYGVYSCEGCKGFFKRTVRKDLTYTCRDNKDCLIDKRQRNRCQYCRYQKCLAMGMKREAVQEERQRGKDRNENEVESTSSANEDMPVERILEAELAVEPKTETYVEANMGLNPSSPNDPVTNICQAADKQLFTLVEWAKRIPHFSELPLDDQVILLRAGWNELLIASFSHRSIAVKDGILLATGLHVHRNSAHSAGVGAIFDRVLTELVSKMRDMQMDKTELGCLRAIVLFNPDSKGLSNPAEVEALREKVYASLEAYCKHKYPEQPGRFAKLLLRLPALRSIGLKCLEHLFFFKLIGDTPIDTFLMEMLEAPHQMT
Method in brief: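 16 hr incubation of compound-treated RXR-alpha-UAS-bla HEK 293T cells (2% charcoal-stripped FBS, 37 C) preceded a 2 hr room-temperature LiveBLAzer FRET substrate step and blue/green fluorescence measurement.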

CN1CSC(=S)N(C)C1
inactive: Potency [2] | Potency [10] | Potency [11] | Potency [13] | Potency [14] | outcome [15]
active: Potency [1] 6.08 µM and 13.6 µM | Potency [3] 4.83 µM and 15.3 µM | Potency [4] 5.42 µM and 7.67 µM | Potency [5] 17.3 µM | Potency [6] 17.3 µM and 24.5 µM | Potency [7] 10.9 µM and 27.5 µM | Potency [8] 12.2 µM and 10.9 µM | Potency [9] 10.9 µM and 21.8 µM | Potency [12] 3.05 µM and 13.6 µM | Potency [16] 35.4 µM and 17.8 µM | Potency [17] 8.91 µM

Cc1ccc2nc3sc(=O)sc3nc2c1
inactive: viability change, negative = cytotoxic [1] -9.38% [at 19 µM] | viability change, negative = cytotoxic [3] 1.63% [at 19 µM] | activity change, negative = cytotoxicity [4] 11.8% [at 19 µM] | activity change, negative = cytotoxicity [5] -4.88% [at 15.8 µM] | activity change, negative = cytotoxic [6] 8.73% [at 15.8 µM] | cytotoxicity [7] -2.5% [at 15.8 µM] | cytotoxicity increase [8] -2.41% [at 15.8 µM] | cytotoxicity increase [9] -5.02% [at 15.8 µM] | cytotoxicity increase [10] 4.71% [at 15.8 µM] | activity change, negative = cytotoxic [11] 0.198% [at 15.8 µM] | viability change, negative = cytotoxic [18] -14.8% [at 19 µM] | activity change, negative = cytotoxicity [13] -6.53% [at 19 µM] | viability change, negative = cytotoxic [14] 2.33% [at 15.8 µM] | activity change, negative = cytotoxicity [15] 17% [at 15.8 µM]
active: Potency [16] 16.9 µM

COc1cc(OC)c(OC)cc1C=O
active: Potency [12] 47.1 µM | Potency [16] 38.7 µM
inactive: Potency [19] | Potency [1] | Potency [2] | Potency [3] | Potency [4] | Potency [5] | Potency [6] | Potency [7] | Potency [8] | Potency [9] | Potency [10] | Potency [11] | Potency [18] | Potency [13] | Potency [14] | outcome [15]

Brc1cc(Br)cc(Br)c1
inactive: Potency [20]

CCN(CC)C(=O)Cl
inactive: Potency [19] | Potency [20] | Potency [1] | Potency [2] | Potency [3] | Potency [4] | Potency [5] | Potency [6] | Potency [7] | Potency [8] | Potency [9] | Potency [10] | Potency [11] | Potency [18] | Potency [12] | Potency [13] | Potency [14] | outcome [15] | Potency [16] | Potency [17]

O=[N+]([O-])c1c(Cl)c(Cl)cc(Cl)c1Cl
active: Potency [8] 54.9 µM | Potency [9] 54.9 µM | Potency [16] 71 µM
inactive: Potency [19] | Potency [1] | Potency [2] | Potency [3] | Potency [4] | Potency [5] | Potency [6] | Potency [11] | Potency [18] | Potency [12] | Potency [13] | Potency [14] | outcome [15]

O=C(c1ccccc1)C(Cl)Cl
active: Potency [1] 61.1 µM | Potency [3] 61.1 µM | Potency [4] 54.5 µM | Potency [6] 38.9 µM
inactive: Potency [19] | Potency [2] | Potency [7] | Potency [9] | Potency [10] | Potency [18] | Potency [13] | Potency [14] | outcome [15] | Potency [16]

C[C@]12CC[C@@H](O)C[C@@H]1CC[C@@H]1[C@@H]2CC[C@]2(C)C(=O)CC[C@@H]12
active: Potency [19] 49 µM | Potency [6] 24.5 µM
inactive: Potency [3] | Potency [4] | Potency [5] | Potency [7] | Potency [8] | Potency [9] | Potency [10] | Potency [11] | Potency [18] | Potency [12] | Potency [13] | Potency [14] | outcome [15]

COCCOC(=O)c1ccccc1C(=O)OCCOC
inactive: Potency [20]

Oc1c(I)cc(I)cc1I
inactive: Potency [19] | Potency [1] | Potency [2] | Potency [3] | Potency [4] | Potency [5] | Potency [6] | Potency [7] | Potency [8] | Potency [9] | Potency [10] | Potency [11] | Potency [18] | Potency [12] | Potency [13] | Potency [14] | outcome [15]
active: Potency [17] 56.4 µM

Cc1cc(C(C)(C)c2ccc(O)c(C)c2)ccc1O
active: Potency [1] 51.9 µM | Potency [6] 23.4 µM | Potency [12] 46.2 µM | Potency [16] 2.14 µM | Potency [17] 5.37 µM
inactive: Potency [19] | Potency [2] | Potency [5] | Potency [11] | Potency [14] | outcome [15]

CNC(=O)Oc1cc(C)c(SC)c(C)c1
active: Potency [16] 56.4 µM
inactive: Potency [19] | Potency [20] | Potency [1] | Potency [3] | Potency [4] | Potency [5] | Potency [7] | Potency [8] | Potency [9] | Potency [10] | Potency [11] | Potency [18] | Potency [12] | Potency [13] | Potency [14] | outcome [15]

CCOC(=O)C(O)(c1ccc(Cl)cc1)c1ccc(Cl)cc1
inactive and 43.6 µM (active): Potency [8] | Potency [9]
inactive: Potency [2] | Potency [3] | Potency [4] | Potency [5] | Potency [10] | Potency [11] | Potency [18] | Potency [13] | Potency [14] | outcome [15]
active: Potency [19] 44.1 µM and 43.6 µM | Potency [1] 49.1 µM | Potency [6] 22.1 µM | Potency [16] 453 nM and 317 nM | Potency [17] 10.1 µM and 7.96 µM
inactive and 38.9 µM (active): Potency [7]

Brc1c2ccccc2c(Br)c2ccccc12
inactive: activation [20] 1.52% [at 6.98 µM]

CCC(C)=O
inactive: Potency [20]

Nc1ccc([N+](=O)[O-])cc1
inactive: Potency [5] | Potency [11] | Potency [14] | outcome [15]
active: Potency [19] 38.9 µM | Potency [1] 15.4 µM | Potency [4] 30.6 µM | Potency [6] 38.9 µM | Potency [7] 43.6 µM | Potency [8] 43.6 µM | Potency [9] 43.6 µM | Potency [13] 27.3 µM | Potency [16] 3.56 µM | Potency [17] 25.2 µM

O=S(=O)(C(Cl)(Cl)Cl)C(Cl)(Cl)Cl
inactive: Potency [13]
active: Potency [19] 49 µM | Potency [1] 48.6 µM | Potency [2] 20 µM | Potency [3] 54.5 µM | Potency [4] 30.6 µM | Potency [5] 38.9 µM | Potency [6] 9.77 µM | Potency [7] 27.5 µM | Potency [8] 19.5 µM | Potency [9] 24.5 µM | Potency [10] 24.5 µM | Potency [11] 38.9 µM | Potency [18] 54.5 µM | Potency [12] 54.5 µM | Potency [16] 25.2 µM | Potency [17] 11.2 µM

Cc1c(N)cccc1[N+](=O)[O-]
inactive: Potency [20]
